The values below come from PubChem BioAssay (EPA / NIEHS).

Calls of active or inactive are those of the source. Rule for the calls: active = hit-call score of the fitted dose curve at least 0.9, where 1 is the maximum; inactive = score below 0.9.

One assay can be described thus: CCTE_Harrill_HTTr_Viability_MCF7: CCTE's 6-hour Cell Viability Assessment for the High-Throughput Transcriptomics (HTTr) Platform, in MCF-7 cells cultured in DMEM + 10% fetal bovine serum, Harrill Lab (AID 2284010). The gist of the method: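 Propidium iodide exclusion, imaged by high-content analysis, gauged viability after a six-hour exposure across eight concentrations. Cells were MCF-7 grown in DMEM with 10% fetal bovine serum; fits run in both directions against DMSO.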
For the compound `CC(C)=CCCC(C)CCO` (stereo unspecified), the result was inactive.
Same read-out and setting: then `COCCOc1cc2cc(C(=O)NC3CCN(C(C)C)CC3)n(CC(=O)Nc3ccc(Cl)cn3)c2cn1`, with “inactive”; and `COc1ccc(-n2nc(C(F)F)cc2-c2ccc(S(C)=O)cc2)cc1` (stereo unspecified), with “inactive”; and `O=C1CCC(N2C(=O)c3ccccc3C2=O)C(=O)N1` (stereo unspecified), with “inactive”.
Turning to `O=C(O)c1cccc(Oc2ccccc2)c1`, the outcome was inactive.
Still for that read-out and setting: then `CN(C)c1ccc(N=NS(=O)(=O)O)cc1`, with “inactive”; and `NC(=O)NO`, with “inactive”; and `CCN(C(=O)c1cc(C)cc(OC[C@H](C)Nc2ccncc2)c1)C(C)C`, with “inactive”.
The same measure, in the same setting: then `Nc1ccc(Nc2ccccc2)cc1`, with “inactive”; and `CCNc1ccccc1`, with “inactive”.
As to `CC1(C)C(=O)N(Br)C(=O)N1Br`, the outcome was inactive.
On the same count and under the same terms, then `COC(=O)c1ccccc1O`, with “inactive”.
The same measure, in the same setting: for `COCCOCCOCCOC` the value was “inactive”.
For `Nc1nc2ncc(CNc3ccc(C(=O)N[C@@H](CCC(=O)O)C(=O)O)cc3)nc2c(=O)[nH]1`, the outcome was inactive.
The same measure, in the same setting: then `COC(=O)CC(=O)OC`, with “inactive”.
Still for that read-out and setting: for `CC(C)(O)c1coc(S(=O)(=O)NC(=O)Nc2c3c(cc4c2CCC4)CCC3)c1` the value was “inactive”; for `Clc1nc(Cl)c(Cl)c(Cl)c1Cl`, “inactive”.
Still for that read-out and setting: for `C=CC(=C)CCC=C(C)C` the value was “inactive”; for `Cc1ccc(O)cc1`, “inactive”.
For `CCOCCO`, the result was inactive.
On the same count and under the same terms, then `CC(=O)c1ccc2c(c1)[C@H](NC(=O)c1ccc(F)cc1)[C@@H](O)C(C)(C)O2`, with “inactive”.
Same read-out and setting: for `CCOCCOCCOCCO` the value was “inactive”; for `C1=CCCC=CCCC=CCC1`, “inactive”.
Still for that read-out and setting: for `CC(O)CN(CCN(CC(C)O)CC(C)O)CC(C)O` (stereo unspecified) the value was “inactive”; for `COC(=O)c1c(Cl)c(Cl)c(C(=O)OC)c(Cl)c1Cl`, “inactive”.
As to `CCCC(=O)OCC`, the outcome was inactive.
On the same count and under the same terms, then `CC(C)=CCC/C(C)=C\CO`, with “inactive”.
The same measure, in the same setting: then `O=C1OC(=O)C2C3C=CC(C3)C12` (stereo unspecified), with “inactive”.

The next assay is described as follows: CCTE_Harrill_HTTr_Apoptosis_MCF7: CCTE's 6-hour Apoptosis Assessment for the High-Throughput Transcriptomics (HTTr) Platform, in MCF-7 cells cultured in DMEM + 10% fetal bovine serum, Harrill Lab (AID 2284011). The gist of the method: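 High-content imaging of CellEvent Caspase 3/7 Green signal follows a six-hour exposure, with eight concentrations per chemical. MCF-7 cells grown in DMEM plus 10% fetal bovine serum; activity fitted in both directions against DMSO.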
As to `CC(C)=CCCC(C)CCO` (stereo unspecified), the outcome was inactive.
Still for that read-out and setting: for `COCCOc1cc2cc(C(=O)NC3CCN(C(C)C)CC3)n(CC(=O)Nc3ccc(Cl)cn3)c2cn1` the value was “inactive”.
The same measure, in the same setting: then `COc1ccc(-n2nc(C(F)F)cc2-c2ccc(S(C)=O)cc2)cc1` (stereo unspecified), with “inactive”; and `O=C1CCC(N2C(=O)c3ccccc3C2=O)C(=O)N1` (stereo unspecified), with “inactive”; and `O=C(O)c1cccc(Oc2ccccc2)c1`, with “inactive”.
As for `CN(C)c1ccc(N=NS(=O)(=O)O)cc1`, the outcome was inactive.
Same read-out and setting: then `NC(=O)NO`, with “inactive”.
Same read-out and setting: for `CCN(C(=O)c1cc(C)cc(OC[C@H](C)Nc2ccncc2)c1)C(C)C` the value was “inactive”; for `Nc1ccc(Nc2ccccc2)cc1`, “inactive”.
The same measure, in the same setting: then `CCNc1ccccc1`, with “inactive”; and `CC1(C)C(=O)N(Br)C(=O)N1Br`, with “inactive”; and `COC(=O)c1ccccc1O`, with “inactive”.
Regarding `COCCOCCOCCOC`, the outcome was inactive.
As for `Nc1nc2ncc(CNc3ccc(C(=O)N[C@@H](CCC(=O)O)C(=O)O)cc3)nc2c(=O)[nH]1`, the result was inactive.
In the case of `COC(=O)CC(=O)OC`, the outcome was inactive.
Still for that read-out and setting: then `CC(C)(O)c1coc(S(=O)(=O)NC(=O)Nc2c3c(cc4c2CCC4)CCC3)c1`, with “inactive”; and `Clc1nc(Cl)c(Cl)c(Cl)c1Cl`, with “inactive”.
Same read-out and setting: for `C=CC(=C)CCC=C(C)C` the value was “inactive”.
The same measure, in the same setting: for `Cc1ccc(O)cc1` the value was “inactive”; for `CCOCCO`, “inactive”.
Turning to `CC(=O)c1ccc2c(c1)[C@H](NC(=O)c1ccc(F)cc1)[C@@H](O)C(C)(C)O2`, the outcome was inactive.
Still for that read-out and setting: for `CCOCCOCCOCCO` the value was “inactive”; for `C1=CCCC=CCCC=CCC1`, “inactive”.
Take `CC(O)CN(CCN(CC(C)O)CC(C)O)CC(C)O` (stereo unspecified): the result was inactive.
Still for that read-out and setting: then `COC(=O)c1c(Cl)c(Cl)c(C(=O)OC)c(Cl)c1Cl`, with “inactive”.
Still for that read-out and setting: for `CCCC(=O)OCC` the value was “inactive”.
Same read-out and setting: then `CC(C)=CCC/C(C)=C\CO`, with “inactive”; and `O=C1OC(=O)C2C3C=CC(C3)C12` (stereo unspecified), with “inactive”.
